Results filed as inconclusive are left out. Calls of active or inactive are those of the source. Calls follow the shape of the dose curve; as a rule, active = well fitted cell-killing curve with a large enough effect in the repeat runs; inconclusive = weak or mixed curves, or effect the other way; inactive = no such curve, though single readings can be large or run the other way.
Experiment: qHTS assay to identify small molecule agonists of the RXR signaling pathway - cell viability counter screen (AID 1159529); also: nearly all actives have a fitted effect of over 50% in size
Conditions: RXR-alpha-bla HEK293T viability, CellTiter-Glo, 16 h; series mostly up to 76.8 µM; activity change, negative = cytotoxicity: at the top concentration
From the text: National Center for Advancing Translational Sciences [NCATS]
NIH Chemical Genomics Center [NCGC]
U.S. Environmental Protection Agency [EPA]
National Institutes of Environmental Health Sciences [NIEHS]
National Toxicology Program [NTP]
U.S. Food and Drug Administration [FDA]
The Retinoid X receptor (RXR), a nuclear hormone receptor expressed in liver, spleen, placenta, epidermis, central nervous system. These receptors are able to form homo and heterodimers with other nuclear receptors and due to this heterodimerizing ability, RXR functions as master regulators producing diverse physiological effects. Three subtypes of RXR exist; alpha, beta and gamma. Retinoid X receptor alpha (RXR-alpha) has potential roles in metabolic signaling pathways, skin alopecia, dermal cysts, cardiac development, insulin sensitization etc. Therefore screening environmental chemicals on RXR-alpha signaling can be used for the studies focused on such therapeutic applications. For quantification of RXR-alpha ligands signaling, GeneBLAzer RXR alpha-UAS-bla HEK 293T (Life Technologies, Carlsbad, CA) cells containing a beta-lactamase reporter-gene under control of Retinoid X receptor-alpha response element were used to screen Tox21 10K library. The cytotoxicity of the Tox21 compound library against the RXR-alpha HEK 293T cell line was tested in parallel by measuring cell viability using CellTiter-Glo assay (Promega Corporation, Madison, WI) in the same wells.
Tox21 Assay Protocol Summary:
RXR-alpha HEK 293T cells were dispensed at 2,000 cells/6 uL of assay medium containing 2% charcoal-stripped FBS using a Multidrop Combi (ThermoFisher Scientific, Waltham, MA) dispenser. The assay was performed in black wall/clear-bottom 1536-well plates (Greiner Bio-One North America Inc. Monroe, NC). Tetraoctyl ammonium bromide was used as a positive control in the cytotoxicity screen. After the assay plates were incubated at 37 C and 5% CO2 for 5 hr, 23 nL of compounds dissolved in DMSO, positive control or DMSO only were transferred to the assay plate by a Pintool station (Kalypsys, San Diego, CA). The assay plates were incubated at 37 C and 5% CO2 for 16 hr. One uL of LiveBLAzer B/G FRET substrate (Life Technologies) was added using a Flying Reagent Dispenser (FRD) (Aurora Discovery, San Diego, CA) and the plates were incubated at room temperature for 2 hr. Fluorescence intensity (405 nm excitation, 460/530 nm emission) was measured using an Envision plate reader (PerkinElmer, Shelton, CT). For cytotoxicity, 4 uL/well of CellTiter-Glo reagent was added into the assay plates using an FRD. After 30 min incubation at room temperature, the luminescence intensity was measured using a ViewLux plate reader (PerkinElmer).
% is scaled to controls: 0 for no effect and ±100 for the full control effect; potency is read from the fitted curve at half-maximal effect.

SMILES	activity change, negative = cytotoxicity	Potency
CC(C)COC(=O)COc1cc(Cl)c(Cl)cc1Cl	-3.37% (inactive)	
C=CC(=O)O	2% [at 35.3 µM] (inactive)	
CC(=O)NNC(C)=O	-0.983% (inactive)	
CCN(CC)CCNC(=O)c1cc(Cl)c(N)cc1OC	12.4% [at 35.3 µM] (inactive)	
COC(=O)C1=C(C)NC(C)=C(C(=O)OC(C)(C)CN(C)CCC(c2ccccc2)c2ccccc2)C1c1cccc([N+](=O)[O-])c1 (stereo not given)	-6.76% [at 35.3 µM] (inactive)	
[Cl][Nd]([Cl])[Cl]	-12.8% (inactive)	
CC(C)(O)CCc1ccccc1	0.144% (inactive)	
CC(O)Cn1cnc2c1c(=O)n(C)c(=O)n2C (stereo not given)	6.82% [at 35.3 µM] (inactive)	
O=C(O)CNC(=O)c1ccccc1I	7.95% [at 35.3 µM] (inactive)	
Cc1ccc(S(=O)(=O)NC(=O)NC2CCCCC2)cc1	11.3% [at 35.3 µM] (inactive)	
CCOC(=O)c1ccc(NC(=O)CN2CCCCC2)cc1	-18.9% [at 35.3 µM] (inactive)	
CCCCCCCCCCCCCOC(=O)CCSCCC(=O)OCCCCCCCCCCCCC	10.7% [at 15.8 µM] (inactive)	
CCN(CC)CCOC(=O)C(c1ccccc1)c1ccccc1	-0.58% [at 35.3 µM] (inactive)	
CSSc1ccoc1C	-1.05% (inactive)	
O=C(O)c1cccc(Oc2ccccc2)c1	11.6% (inactive)	
CCN(CC)CCOc1ccccc1C(=O)CCc1ccccc1		9.52 µM (active)
O=c1[nH]c2cc(C(F)(F)F)c(N3CCOCC3)cc2n(CP(=O)(O)O)c1=O	-2.05% [at 35.3 µM] (inactive)	
O=C(O)/C=C/c1ccc(O)c(O)c1	-8.63% (inactive)	
CC(C)C(=O)OCCOc1ccccc1	3.12% (inactive)	
CC[C@H]1OC(=O)[C@H](C)[C@@H](O[C@H]2C[C@@](C)(OC)[C@@H](O)[C@H](C)O2)[C@H](C)[C@@H](O[C@@H]2O[C@H](C)C[C@H](N(C)C)[C@H]2O)[C@](C)(O)C[C@@H](C)/C(=N\OCOCCOC)[C@H](C)[C@@H](O)[C@]1(C)O	2.82% [at 35.3 µM] (inactive)	

SMILES	activity change, negative = cytotoxicity	Potency
Oc1ccc2c(c1)Cc1ccccc1-2	2.27% (inactive)	
O=C1OC[C@H](Cc2cccc(O)c2)[C@H]1Cc1cccc(O)c1	-0.444% [at 35.3 µM] (inactive)	
O=C1NC(=O)c2cccc3cccc1c23	1.11% (inactive)	
CC1CCc2nccnc21 (stereo not given)	19% (inactive)	
Nc1nc2ccc(OC(F)(F)F)cc2s1	-0.218% [at 35.3 µM] (inactive)	
CN=C(N)NC(=O)Nc1c(C)cccc1C	9.35% [at 35.3 µM] (inactive)	
O=C(c1ccccc1)C1CCC1	1.3% (inactive)	
Nc1ccn([C@H]2CS[C@@H](CO)O2)c(=O)n1	12.4% (inactive)	
c1ccc(CCCc2ccncc2)cc1	-0.267% (inactive)	
COc1ccc(C)cc1	3.81% (inactive)	
Cc1ccc2c(c1)CCCN2	-14.2% (inactive)	
c1ccc2sc(SSc3nc4ccccc4s3)nc2c1	-2.29% [at 15.8 µM] (inactive)	
CC(=O)c1ccc[nH]1	-9.71% (inactive)	
CCN(CC)CC(=O)Nc1c(C)cccc1C(=O)OC	-9.52% [at 35.3 µM] (inactive)	
NC(=O)c1ccccc1[N+](=O)[O-]	-10% (inactive)	
C=C(C)C(=O)OCCC(F)(F)C(F)(F)C(F)(F)C(F)(F)C(F)(F)C(F)(F)F	1.66% (inactive)	
CC(=O)C(=O)CC(C)C	-2.07% (inactive)	
O=c1[nH][nH]c(=O)c2cc([N+](=O)[O-])ccc12	0.753% (inactive)	
CC(C)N(C)C	5.01% (inactive)	
CCCCCCC(O)CCOC(C)=O (stereo not given)	-0.431% [at 200 µM] (inactive)	

Source: PubChem BioAssay (Tox21)
